# This is part of a sample that, as a whole, favours compounds with a hit. Of some 79,000 tested, about 15% had one in any assay. Values without a mark were called inactive. Active and inactive are the calls of the source. No stated cut-off is given here; in the data, active means growth inhibition above about 70%; inactive means the rest. Where a SMILES comes first, the peptide text is derived from it. [ ]: non-standard residue; d: D form. ξ: configuration not given here. ξPhe(4-N(CH2CH2Cl)2) = NC(Cc1ccc(N(CCCl)CCCl)cc1)C(=O)O; Aad = N[CH](CCCC(=O)O)C(=O)O
# Key:
# [1] = NCI Yeast Anticancer Drug Screen. Data for the rad50 strain (AID 155);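 further: 0% = growth of vehicle-only cultures of the same strain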; details: S. cerevisiae rad50 strain growth inhibition; at 50.0 µM; stronger effect = higher value
# Procedure, shortened: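 Genetically altered yeast (DNA repair pathway); compound treatment; growth inhibition vs vehicle ctrl.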
# [2] = NCI Yeast Anticancer Drug Screen. Data for the sgs1 mgt1 strain (AID 161);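 further: 0% = growth of cultures given vehicle only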; details: S. cerevisiae sgs1 mgt1 strain, at 50.0 µM, stronger effect = higher value
# Procedure, shortened: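 Genetically altered yeast, compound exposure, growth inhibition relative to vehicle.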
# [3] = NCI Yeast Anticancer Drug Screen. Data for the cln2 rad14 strain (AID 165);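 further: 0% = growth equal to vehicle treated cultures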; details: S. cerevisiae cln2 rad14 strain, at 50.0 µM, stronger effect = higher value
# Procedure, shortened: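 Each compound was tested on cln2 rad14 yeast. Inhibition of growth was calculated against vehicle-exposed controls.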
# [4] = NCI Yeast Anticancer Drug Screen. Data for the bub3 strain (AID 167); details: S. cerevisiae bub3 mutant strain, at 50.0 µM, stronger effect = higher value
# Procedure, shortened: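 Yeast carrying a defined mutation is treated with each compound, and growth is compared with that of vehicle-exposed cells to give inhibition.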
# [5] = NCI Yeast Anticancer Drug Screen. Data for the mlh1 rad18 strain (AID 175); details: S. cerevisiae mlh1 rad18 strain growth inhibition; at 50.0 µM; stronger effect = higher value
# Procedure, shortened: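 Vehicle-treated cultures served as the reference for growth inhibition in a yeast strain carrying DNA damage repair alterations exposed to each compound.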
# [6] = NCI Yeast Anticancer Drug Screen. Data for the mec2-1 strain (AID 157); details: S. cerevisiae mec2-1 strain, at 50.0 µM, stronger effect = higher value
# Procedure, shortened: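 Vehicle-treated cultures served as reference for growth inhibition of compound-exposed mec2-1 yeast.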
Structure (SMILES),growth inhibition [1] [%],growth inhibition [2],growth inhibition [3],growth inhibition [4],growth inhibition [5],growth inhibition [6]
Cc1ccccc1-n1c(C)nc2ccccc2c1=O,-29.3,-1.35%,11.6%,1.5%,-20.7%,
NNN1CCN(N)CC1,11.1,6.35%,-8.35%,17.1%,4.35%,
CCCC[C@H]1C(=O)O[C@H](C)[C@H](NC(=O)c2cccc(NC=O)c2O)C(=O)O[C@@H](C)[C@@H]1OC(=O)CC(C)C,18.4,30.9%,16.4%,13.6%,44.2%,
[N-]=[N+]=Nc1ccnc2cc(Cl)ccc12,-29.9,-9.05%,-68%,-5.45%,-10.7%,
NC(=O)CCl,6,-2.6%,-1.45%,12.4%,-12.9%,
O=C(c1ccccc1)C1CN(C2CCCC2)C1c1ccccc1 (stereo unspecified),-10.2,-1.55%,-27.3%,10.4%,16.1%,
COc1cc2c(cc1OC)C13CCN4CC5CCOC6CC(=O)N2C1C6C5CC43 (stereo unspecified),8.6,21.6%,10.2%,-7.5%,-72.3%,
COc1ccc(C(=O)OC2CC3CCC(C2)N3)cc1OC (stereo unspecified),7.25,,,,22.8%,
CCC1CC[Si](C)(C)CC12C(=O)NC(=O)NC2=O (stereo unspecified),,11.5%,1.65%,12.9%,-0.55%,-2.25%
COc1ccc2[nH]cc(CCN(C)C)c2c1,,1.85%,17.1%,-1.6%,-9.85%,-24.8%
Nc1ccccc1Nc1ccccc1C(=O)[O-].Nc1ccccc1Nc1ccccc1C(=O)[O-].[Cu+2],,-19.5%,-3.3%,-11.8%,7.75%,7.8%
NC(=O)c1cc(N(CCBr)CCBr)c([N+](=O)[O-])cc1[N+](=O)[O-],,17.6%,14.2%,16.9%,9.3%,1.25%
CC1=CP(=O)(OC(C)C)CC(C)=C1Cl (stereo unspecified),,-11.4%,-9.55%,-25.8%,20.8%,-6.9%
O=C(Nc1c(O)[nH]c(=S)[nH]c1=O)c1ccccn1,,-3.75%,1.7%,-8.3%,-8.3%,-14.7%
COC(=O)C1C(OC(=O)c2ccccc2)CC2CCC1N2C(N)=O (stereo unspecified),,-8.05%,-23%,-15.9%,3.3%,-0.75%
COc1ccc2ccc([Se]c3ccc4ccc(OC)cc4c3)cc2c1,,-1.85%,4.45%,7.55%,-1.1%,
[C-]#[O+].[C-]#[O+].[C-]#[O+].[C-]#[O+].[Cr].c1ccc([As](CC[As](c2ccccc2)c2ccccc2)c2ccccc2)cc1,,8%,6.65%,36.2%,29.1%,21.4%
c1c2c(cc3c1OCO3)-c1cc3ccc4c(c3c[n+]1CC2)OCO4,,0.35%,4.9%,-48.5%,-52.5%,-9.1%
CN1C2CCC1C(Br)C(=O)C2 (stereo unspecified),,,,,-51.2%,
CN1C(=O)C(=CN(C)c2ccccc2)C(=O)N(C)C1=O,,23.7%,13.5%,4.4%,-8.85%,8.4%
NC1C(=O)NC(=O)NC1=O,,8.4%,15.1%,4.6%,22.8%,11.4%
CCOP(=O)(OCC)SC=C(Cl)Cl,,2.1%,-10.6%,5%,6.15%,5.5%
C/C(=N\N=C(N)N)C(CN(C)C)C(c1ccccc1)c1c(O)c2ccccc2oc1=O (stereo unspecified),,-4.45%,13.8%,-1.5%,16.8%,23.4%
O=S(=O)(O)c1ccc(Cl)cc1,,-1.15%,23.1%,0.3%,9.1%,-3.2%

Structure (SMILES),growth inhibition [1] [%],growth inhibition [2],growth inhibition [3],growth inhibition [4],growth inhibition [5],growth inhibition [6]
N[C@@H](Cc1ccc2oc3cc(=O)c4ccccc4c-3nc2c1)C(=O)O,,10%,39.2%,28.8%,35%,32.9%
O=C(O)c1ccc(=O)[nH]c1,,10.2%,-22.1%,13.9%,19.6%,7.85%
CC(C)(O)OC1COC(C2CS2)C1O (stereo unspecified),,3.95%,34.8%,29.6%,-22.4%,15.6%
C[C@]12CCC(=O)C[C@@H]1CC[C@@H]1[C@@H]2CC[C@]2(C)[C@@H](OC(=O)N(CCCl)N=O)CC[C@@H]12,,24.5%,55.2%,29.9%,60.1%,33.8%
N#CC(C#N)=Cc1ccccc1[N+](=O)[O-],,8.3%,25.6%,39.8%,29.7%,17.2%
O=C(c1ccc(Cl)cc1)N1CCOCC1,,-7.6%,-29.4%,-53%,-7.95%,-15.2%
CCN(CC)CCn1c(=O)c2ccccc2n(CCN(CC)CC)c1=O,,22.5%,20.8%,12.7%,10.4%,13.1%
N=C(N)n1cc(/C=N/N=C(N)N)cn1,,-0.15%,0.1%,-8.3%,5.8%,-4.35%
CCCCCCCCCNP(=O)(OCc1ccccc1)N(CCCl)CCCl (stereo unspecified),,40.2%,34.8%,-0.4%,26.4%,37.2%
O=C(O)C1C2c3ccccc3C(c3ccccc32)C1C(=O)NCC1CC1 (stereo unspecified),,10.4%,13.6%,21.4%,24.2%,7.55%
Clc1ccc(C(c2ccc(Cl)cc2)c2ccccn2)cc1,,98.5% (active),97.8% (active),98.3% (active),98.4% (active),98.3% (active)
CCCCOCN(CCc1ccccc1)COCCCC,,24.2%,19.2%,10.2%,25.6%,5.8%
[Br][Sn]([Br])([CH2][Sn]([Br])([c]1ccccc1)[c]1ccccc1)[c]1ccccc1,,,,,81.7% (active),
O=C(CCN1CC=C(c2ccccc2)CC1)c1ccc(F)cc1,,88.6% (active),67.5%,64.2%,92.3% (active),51.5%
ClCCN(CCCl)c1ccc2c(c1)Cc1cc(Br)ccc1-2,,40.7%,30.8%,2.6%,6.9%,2%
Nc1cc([N+](=O)[O-])cc([N+](=O)[O-])c1,,30.1%,,2.5%,41.3%,-9.3%
O=S(=O)(O)C(Br)(Br)Br,,23.6%,-26.9%,7.25%,28.2%,5.3%
CCOC(=O)C(Cc1ccc(N(CCCl)CCCl)cc1)NC(=O)C(CCC(=O)O)NC(=O)C(Cc1ccc(O)cc1)NC(=O)C(CCCC(=O)O)NC(=O)C(N)Cc1ccc(O)cc1 (stereo unspecified) (H-Y[Aad]YE[ξPhe(4-N(CH2CH2Cl)2)]-OEt; configuration not given here),,-6.5%,14.8%,8.05%,30.3%,13.9%
[CH3][Sn]1([CH3])[O]C(=O)C(=O)[O]1,,2.4%,-26.8%,-9.6%,7.8%,19.4%
CC1=C(C)C(=O)O[C@@H]([C@](C)(O)[C@]2(O)CC[C@@]3(O)[C@@H]4C[C@H]5O[C@]56CC=CC(=O)[C@]6(C)[C@H]4CC[C@]23C)C1,,43.8%,27.3%,45.9%,40.2%,
OCCNC1CCCCC1,,-13.8%,-1.8%,3.55%,-16.1%,-1.65%
COc1ccc(CC[N+](C)(C)C)cc1,,,,,32.5%,-2.5%
CC(=O)CCC(=O)O.[Ni],,-7.45%,-27.4%,-7.65%,1.9%,0.2%
CC[C@@]1(O)C(=O)OCc2c1cc1n(c2=O)Cc2cc3cc(OC)ccc3nc2-1,,86.7% (active),80.7% (active),83.6% (active),,

# Reference: PubChem BioAssay (NCI)
